Experimental data reported in PubChem BioAssay (EPA / NIEHS).
“And” between values parts separate entries of the source, which are not always exact repeats. Equal entries are not always repeated. Results filed as inconclusive are left out. A structure can be active in one record and inactive in another. The source made the active and inactive calls. The calls were made as follows, unless noted: active = hit-call score of the fitted dose curve at least 0.9, where 1 is the maximum; inconclusive = response in the unintended direction; inactive = score below 0.9.

Tests used:
[1] = CCTE_Mundy_HCI_hNP1_Casp3_7: CCTE's Caspase-Glo 3/7 Assay in human neuroprogenitor cells for Apoptosis, Mundy Lab (AID 2284240; active = hit-call score of the fitted dose curve at least 0.9, where 1 is the maximum; inactive = score below 0.9)
In short: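 Luminescent caspase-3/7 readout, 26.5 h post-dose, in human neural progenitor cells from WA09 embryonic stem cells. Cells grew 40–44 h at 37 °C, 5% CO2 before chemical addition. Activity analysed as signal increase over DMSO baseline.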

[2] = CCTE_Mundy_HCI_hNP1_CellTiter: CCTE's Cell Titer-Glo 2 Assay in human neuroprogenitor cells for Viability, Mundy Lab (AID 2284241);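 as to AC50: a hit is a drop in ATP luminescence versus DMSO meaning reduced viability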
In short: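 Viability read as luminescent ATP content (CellTiter-Glo, 30 min room temperature) twenty-four hours after dosing, relative to DMSO. Cells: WA09-derived hNP1 neuroprogenitors on poly-L-ornithine/laminin, plated 40 to 44 hours before chemical.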

[3] = CCTE_Mundy_HCI_Cortical_Synap_Neur_Matur_NeuronCount: CCTE's Synaptogenesis and Neurite Maturation Assay in rat cortical cells for Neuron Count, Mundy Lab (AID 2284242);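 as to AC50: neuron number from Hoechst nuclei and MAP2 staining by high-content imaging; hits reduce neuron count versus DMSO baseline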
In short: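 Rat primary cortical cells received AraC at DIV 5 to arrest glia, then were dosed with chemicals at DIV 7 through DIV 12. Fixed cells were stained for nuclei, MAP2 and synaptophysin, and neurons were counted by high-content imaging relative to DMSO.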

[4] = read-out: Collagen III, COL3A1 (gene 1281); experiment: BSK_MyoF_CollagenIII: BioMAP Diversity Plus: MyoF Assay for Collagen III Biomarker Activity (AID 2284239; active = hit-call score of the fitted dose curve at least 0.9, where 1 is the maximum; inactive = score below 0.9); conditions: primary human lung fibroblasts
In short: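 Lung fibroblast culture; 24 h compound exposure; collagen III by ELISA; gain-of-signal fit vs DMSO baseline.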

[5] = read-out: Interleukin 17F (IL17F), IL17F (gene 112744); experiment: BSK_BT_xIL17F: BioMAP Diversity Plus: BT Assay for Interleukin 17F (IL17F) Biomarker Activity (AID 2284243; active = hit-call score of the fitted dose curve at least 0.9, where 1 is the maximum; inactive = score below 0.9); conditions: primary human B cells with PBMC
In short: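 Secreted IL-17F, read on LumineX xMAP beads, was taken as the endpoint. Cultures combined human B cells and peripheral blood mononuclear cells, sampled 24 hours after dosing, with DMSO serving as negative control.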

[6] = read-out: Actin alpha 1 (ACTA1), ACTA1 (gene 58); experiment: BSK_MyoF_ACTA1: BioMAP Diversity Plus: MyoF Assay for Actin alpha 1 (ACTA1) Biomarker Activity (AID 2284244; active = hit-call score of the fitted dose curve at least 0.9, where 1 is the maximum; inactive = score below 0.9); conditions: primary human lung fibroblasts
In short: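 Human lung fibroblasts (MyoF system) dosed with test chemical for 24 h; α-SMA measured by ELISA. Gain of signal fitted relative to DMSO negative control as baseline.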

[7] = read-out: Interleukin 2 (IL2), IL2 (gene 3558); experiment: BSK_BT_xIL2: BioMAP Diversity Plus: BT Assay for Interleukin 2 (IL2) Biomarker Activity (AID 2284245; active = hit-call score of the fitted dose curve at least 0.9, where 1 is the maximum; inactive = score below 0.9); conditions: primary human B cells with PBMC
In short: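 Human B cells co-cultured with PBMC, exposed to test chemical for 24 h. Secreted IL-2 quantified by Luminex xMAP bead immunoassay; activity fitted in the positive direction relative to DMSO vehicle baseline.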

[8] = read-out: Basic fibroblast growth factor (bFGF), FGF2 (gene 2247); experiment: BSK_MyoF_bFGF: BioMAP Diversity Plus: MyoF Assay for Basic fibroblast growth factor (bFGF) Biomarker Activity (AID 2284246; active = hit-call score of the fitted dose curve at least 0.9, where 1 is the maximum; inactive = score below 0.9); conditions: primary human lung fibroblasts
In short: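 Human lung fibroblasts were dosed with chemicals and bFGF was quantified by ELISA 24 h later. Activity was fitted in the gain-of-signal direction relative to DMSO as negative control and baseline. Parallel SRB total-protein staining tracked overt cytotoxicity.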

[9] = read-out: Collagen IV, COL4A1 (gene 1282); experiment: BSK_MyoF_CollagenIV: BioMAP Diversity Plus: MyoF Assay for Collagen IV Biomarker Activity (AID 2284247; active = hit-call score of the fitted dose curve at least 0.9, where 1 is the maximum; inactive = score below 0.9); conditions: primary human lung fibroblasts
In short: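 Primary human lung fibroblasts were exposed to test chemicals and sampled 24 h after dosing. Collagen IV levels were measured by ELISA and fitted in the positive direction against DMSO as negative control and baseline.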

[10] = read-out: Plasminogen activator inhibitor-1 (PAI1), SERPINE1 (gene 5054); experiment: BSK_MyoF_PAI1: BioMAP Diversity Plus: MyoF Assay for Plasminogen activator inhibitor-1 (PAI1) Biomarker Activity (AID 2284256; active = hit-call score of the fitted dose curve at least 0.9, where 1 is the maximum; inactive = score below 0.9;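 as to outcome: PAI-1 protein level measured by ELISA in fibroblast cultures; PAI-1 read 24 h after compound addition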); conditions: primary human lung fibroblasts
In short: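 MyoF lung fibroblasts, human primary; compound 24 h; PAI-1 ELISA; positive-direction fit vs DMSO baseline; parallel SRB total-protein staining for cytotoxicity.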

S=C1NCCN1
outcome [1]: inactive
outcome [2]: inactive
outcome [3]: inactive

CCOP(=O)(SC(C)CC)N1CCSC1=O (stereo unspecified)
outcome [1]: inactive
outcome [2]: inactive

CC1=NNC(=O)N(/N=C/c2cccnc2)C1
outcome [1]: inactive

CON=C(C(=O)OC)c1ccccc1CON=C(C)c1cccc(C(F)(F)F)c1
AC50 [1]: 50 µM (active)
AC50 [2]: 50 µM (active)
AC50 [3]: 0.293 µM (active)

CN1COCN(Cc2cnc(Cl)s2)C1=N[N+](=O)[O-]
outcome [1]: inactive
outcome [2]: inactive
outcome [3]: inactive

CCCCSP(=O)(SCCCC)SCCCC
AC50 [1]: 35.8 µM (active) and 32.8 µM (active)
AC50 [2]: 66.9 µM (active)
AC50 [3]: 86 µM (active) and 24.4 µM (active)

CCOP(=S)(OCC)Oc1ccc([N+](=O)[O-])cc1
outcome [1]: inactive
outcome [3]: inactive

CC(=NC#N)N(C)Cc1ccc(Cl)nc1
outcome [1]: inactive
outcome [2]: inactive

C=C(C)[C@H]1Cc2c(ccc3c2O[C@@H]2COc4cc(OC)c(OC)cc4[C@@H]2C3=O)O1
AC50 [2]: 0.159 µM (active)

CCOP(=S)(OCC)Oc1ccc2c(C)c(Cl)c(=O)oc2c1
AC50 [1]: 73.8 µM (active)
AC50 [2]: 38.6 µM (active)
outcome [3]: inactive

C[N+]1(C)CCCCC1
outcome [1]: inactive

CCOP(=O)(NC(C)C)Oc1ccc(SC)c(C)c1 (stereo unspecified)
outcome [1]: inactive
AC50 [2]: 51 µM (active)
outcome [3]: inactive

O=[N+]([O-])c1cc(C(F)(F)F)c(Cl)c([N+](=O)[O-])c1Nc1ncc(C(F)(F)F)cc1Cl
AC50 [4]: 2.72 µM (active)
AC50 [1]: 2.95 µM (active)
AC50 [2]: 2.4 µM (active)
AC50 [3]: 0.717 µM (active)
AC50 [5]: 1.35 µM (active)
AC50 [6]: 2.27 µM (active)
AC50 [7]: 3.34 µM (active)
AC50 [8]: 3.75 µM (active)
AC50 [9]: 2.27 µM (active)
AC50 [10]: 2.2 µM (active)

CC(C)N(C(=O)SCC(Cl)=C(Cl)Cl)C(C)C
outcome [1]: inactive
outcome [2]: inactive
AC50 [3]: 24.6 µM (active)

CCOP(=S)(OCC)SCCSCC
outcome [1]: inactive
outcome [3]: inactive

CCOP(=S)(Oc1cnc(C(C)(C)C)nc1)OC(C)C (stereo unspecified)
AC50 [1]: 91.4 µM (active)
outcome [1]: inactive
outcome [2]: inactive
AC50 [3]: 20.1 µM (active)
outcome [3]: inactive

CSC1=N[C@@](C)(c2ccccc2)C(=O)N1Nc1ccccc1
outcome [1]: inactive
outcome [2]: inactive

CCOP(=S)(OCC)OC(Cl)C(Cl)(Cl)Cl (stereo unspecified)
AC50 [1]: 50.5 µM (active)
outcome [1]: inactive
AC50 [2]: 78.1 µM (active) and 88.7 µM (active)
AC50 [3]: 21.8 µM (active)
outcome [3]: inactive

COP(=O)(NC(C)=O)SC (stereo unspecified)
outcome [1]: inactive
outcome [2]: inactive
outcome [3]: inactive

CCCSP(=O)(OCC)SCCC
outcome [1]: inactive
outcome [2]: inactive
AC50 [3]: 3.79 µM (active)
outcome [3]: inactive

CC[C@H](C)[C@H]1O[C@]2(C=C[C@@H]1C)C[C@@H]1C[C@@H](C/C=C(\C)[C@@H](O[C@H]3C[C@H](OC)[C@@H](O[C@H]4C[C@H](OC)[C@@H](NC)[C@H](C)O4)[C@H](C)O3)[C@@H](C)/C=C/C=C3\CO[C@@H]4[C@H](O)C(C)=C[C@@H](C(=O)O1)[C@]34O)O2
AC50 [1]: 14.3 µM (active) and 3.62 µM (active)
AC50 [2]: 1.3 µM (active)
AC50 [3]: 672 nM (active) and 1.14 µM (active)

CCOP(=S)(OCC)Oc1cc(C)nc(C(C)C)n1
outcome [1]: inactive
outcome [3]: inactive

CCOC(=O)CC(SP(=O)(OC)OC)C(=O)OCC (stereo unspecified)
outcome [1]: inactive
outcome [2]: inactive

COP(=O)(OC)OC(Br)C(Cl)(Cl)Br (stereo unspecified)
AC50 [1]: 11.9 µM (active)
outcome [1]: inactive
AC50 [2]: 17.8 µM (active) and 85 µM (active)
AC50 [3]: 26.1 µM (active)
outcome [3]: inactive

CCCSP(=O)(OCC)Oc1ccc(Br)cc1Cl (stereo unspecified)
outcome [1]: inactive
outcome [2]: inactive
outcome [3]: inactive

COP(=O)(OC)C(O)C(Cl)(Cl)Cl (stereo unspecified)
AC50 [1]: 15.5 µM (active)
outcome [2]: inactive
AC50 [3]: 50 µM (active)

CCOP(=O)(OCC)Oc1cc(C)nc(C(C)C)n1
outcome [1]: inactive
outcome [2]: inactive

CN(C)[C@@H]1C(=O)C(C(N)=O)=C(O)[C@@]2(O)C(=O)C3=C(O)c4c(O)cccc4[C@@](C)(O)[C@H]3[C@H](O)[C@@H]12
outcome [4]: inactive
AC50 [1]: 25.2 µM (active)
outcome [2]: inactive
AC50 [3]: 86.1 µM (active)
outcome [5]: inactive
outcome [6]: inactive
outcome [7]: inactive
outcome [8]: inactive
outcome [9]: inactive
outcome [10]: inactive
